Measured values as given in PubChem BioAssay (Tox21).
Results filed as inconclusive are left out. Calls of active or inactive are those of the source. Unless noted, calls come from the whole dose curve.

Assays:
[1] = Nuclear factor erythroid 2-related factor 2/antioxidant responsive element (Nrf2/ARE) small molecule agonists: qHTS cell viability counter screen in human keratinocytes (AID 1919968; active = well fitted curve in the direction sought with a large enough effect in the repeat runs; an effect the other way counts as inactive or inconclusive; note: nearly all actives have a fitted effect of over 55% in size; note: potency is the fitted concentration of half-maximal effect)
How it was run: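 Viability counter-screen: KeratinoSens reporter cells, DMSO-delivered compounds, 23 h at 37 C, CellTiter-Fluor fluorescence.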

[2] = Nuclear factor erythroid 2-related factor 2/antioxidant responsive element (Nrf2/ARE) small molecule agonists: luciferase reporter gene qHTS assay in human keratinocytes (AID 1919969); note: nearly all actives have a fitted effect of over 35% in size; note: potency is the fitted concentration of half-maximal effect
[3] = target: Gonadotropin-releasing hormone receptor (Homo sapiens) (UniProt P30968); assay: Human gonadotropin-releasing hormone receptor (GnRHR) small molecule agonists, calcium flux assay in GnRHR-HEK293 cells (AID 1920063); note: nearly all actives have a fitted effect of over 35% in size
How it was run: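 Tox21-format agonist screen using human GnRHR-expressing HEK293 cells and a fluorescent calcium dye; kinetic 3-min fluorescence reading after compound addition, 15-point concentration series run in triplicate.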

[4] = G protein-coupled receptor (GPCR) small molecule agonists, calcium flux assay: HEK293 wild type cell line counter screen (AID 1920065)
How it was run: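 In this agonist-mode screen, ATP is the positive control and DMSO the vehicle. Cells grow 18 h before a 1 h dye incubation at 37 C; signal is taken at Ex/Em 480/540 over 3 min.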

[5] = p53 small molecule agonists, cell-based qHTS assay with human liver microsomes: qHTS cell viability counter screen (AID 1963579); note: nearly all actives have a fitted effect of over 45% in size
How it was run: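 In this multiplexed counter screen, the reporter plates were subsequently treated with CellTiter-Glo so that cell viability, reflected by luminescence, could be recorded for p53RE-bla cells dosed 16 h with compounds under microsomal activation (HLM and NADPH).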

[6] = p53 small molecule agonists, cell-based qHTS assay with rat liver microsomes: qHTS cell viability counter screen (AID 1963580); note: nearly all actives have a fitted effect of over 45% in size
How it was run: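 Intracellular ATP, by CellTiter-Glo luminescence, defines viability. HCT-116 p53RE-bla cells, 4,000 per well, were compound-treated in the presence of rat liver microsomes and NADPH for 16 h at 37 C.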

[7] = p53 small molecule agonists, cell-based qHTS assay: qHTS cell viability counter screen (AID 1963581); note: nearly all actives have a fitted effect of over 45% in size
How it was run: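 Compounds are pinned onto HCT-116 p53RE-bla cells and left 16 h at 37 C. Following the reporter FRET read, ATP is quantified by CellTiter-Glo luminescence after 30 min at room temperature.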

[8] = target: 5-hydroxytryptamine receptor 2A (Homo sapiens) (UniProt P28223); assay: 5-hydroxytryptamine receptor 2A (HTR2A) small molecule antagonists, cell-based qHTS assay (AID 1963586); note: nearly all actives have a fitted effect of over 45% in size; note: potency is the fitted concentration of half-maximal effect
How it was run: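 Antagonist-mode intracellular calcium assay: DOI (4 nM) added after 5 min compound pre-incubation at room temperature to dye-loaded HTR2A-CHO cells. Fluorescence followed for 3 min, sampled every second.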

[9] = target: 5-hydroxytryptamine receptor 2A (Homo sapiens) (UniProt P28223); assay: 5-hydroxytryptamine receptor 2A (HTR2A) small molecule agonists, cell-based qHTS assay (AID 1963587); note: nearly all actives have a fitted effect of over 30% in size
How it was run: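 Kinetic calcium-flux fluorescence (2 min, 1 sec intervals) after compound addition in agonist mode. HTR2A-CHO cells were cultured 18 h, then dye-loaded 1 h at 37 C.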

[10] = target: Muscarinic acetylcholine receptor M1 (Homo sapiens) (UniProt P11229); assay: Cholinergic receptor muscarinic 1 (CHRM1) small molecule antagonists, cell-based qHTS assay (AID 1963588); note: nearly all actives have a fitted effect of over 40% in size; note: potency is the fitted concentration of half-maximal effect
How it was run: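 CHRM1-CHO calcium-flux assay, antagonist mode. Cells were seeded 18 h, dye-loaded 1 h at 37 C and given compound for 5 min at RT, then acetylcholine was added at 50nM. FDSS fluorescence was read 3 min; 15 concentrations, three runs.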

[11] = target: Muscarinic acetylcholine receptor M1 (Homo sapiens) (UniProt P11229); assay: Cholinergic receptor muscarinic 1 (CHRM1) small molecule agonists, cell-based qHTS assay (AID 1963589); note: nearly all actives have a fitted effect of over 35% in size
How it was run: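 Stable CHRM1-CHO cells (human receptor) were incubated 18 h, dye-loaded for 1 h at 37 C and exposed to test compounds for agonist activity, with calcium-dependent fluorescence followed kinetically.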

[12] = cAMP Responsive Elements (CRE) small molecule agonists, cell-based qHTS assay (AID 1963590)
How it was run: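 FRET-based beta-lactamase readout (LiveBLAzer B/G, 2 h RT) quantified CRE activation in HEK 293T CRE-bla cells after 3 h treatment with DMSO-dissolved compounds.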

[13] = cAMP Responsive Elements (CRE) small molecule antagonists, cell-based qHTS assay (AID 1963591; active = well fitted inhibition curve with a large enough effect in the signal ratio in the repeat runs, not every such curve was filed as active; the % refers to the signal ratio)
How it was run: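 qHTS in CRE-bla HEK 293T cells: compound in DMSO, then 0.25 uM NKH477 (final), 3 h at 37 °C/5% CO2; beta-lactamase FRET read-out after 2 h substrate incubation.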

[14] = target: Beta-2 adrenergic receptor (Homo sapiens) (UniProt P07550); assay: Adrenergic beta2 receptor (ADRB2) small molecule antagonists, cell-based qHTS assay (AID 1963592); note: nearly all actives have a fitted effect of over 50% in size; note: potency is the fitted concentration of half-maximal effect
How it was run: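 Cells (CHO, stable ADRB2 overexpression) incubated 18-20hr at 37C; compounds added from DMSO; agonist mix (1nM isoproterenol, 100uM IBMX, 25uM Ro-20-1724) added; 0.5hr RT; d2-cAMP and anti-cAMP-cryptate added; 1hr RT; 665/615 nm read.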

[15] = target: Beta-2 adrenergic receptor (Homo sapiens) (UniProt P07550); assay: Adrenergic beta2 receptor (ADRB2) small molecule agonists, cell-based qHTS assay (AID 1963593);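 note: CHO cells stably overexpressing human ADRB2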
How it was run: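 CHO cells stably over-expressing ADRB2 were plated overnight at 37C, then dosed with compounds plus a stimulation mix containing 100uM IBMX and 25uM Ro-20-1724 for 0.5hr at room temperature. cAMP was measured by HTRF competition, 1hr.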

[16] = target: D(2) dopamine receptor (Homo sapiens) (UniProt P14416); assay: Dopamine D2 receptor (DRD2) small molecule antagonists, cell-based qHTS assay (AID 1963595; active = well fitted inhibition curve with a large enough effect in the signal ratio in the repeat runs, with a control signal flat; the % refers to the signal ratio; note: potency is the fitted concentration of half-maximal effect)
How it was run: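 HTRF cAMP read-out at 665 and 620 nm emission (340 nm excitation). Antagonist mode: compounds were tested against 12 nM quinpirole in DRD2-HEK293 cells, with 200 nM NKH477 raising cAMP and 0.1 mM Ro20-1724 blocking its breakdown.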

[17] = target: D(2) dopamine receptor (Homo sapiens) (UniProt P14416); assay: Dopamine D2 receptor (DRD2) small molecule agonists, cell-based qHTS assay (AID 1963594); note: nearly all actives have a fitted effect of over 35% in size; note: potency is the fitted concentration of half-maximal effect
How it was run: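 cAMP accumulation in DRD2-HEK293 cells measured by HTRF after 1 h detection; compounds added 10 min before NKH477 (200nM […]) forskolin-analogue stimulation, 30 min at room temperature, with Ro20-1724 present at 0.1 mM final.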

[18] = p53 small molecule agonists, cell-based qHTS assay with rat liver microsomes (AID 1963578)
How it was run: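 With rat liver microsomes and NADPH present (0.5 mg/mL final each), p53RE-bla cells are treated with compound for 16 h at 37 C. LiveBLAzer detection mixture is then applied for 2 h at room temperature in the dark.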

[19] = target: KiSS-1 receptor (Homo sapiens) (UniProt Q969F8); assay: Human kisspeptin (KISS1R) small molecule agonists, calcium flux assay in KISS1R-HEK293 cells (AID 1920064; active = well fitted curve in the direction sought with a large enough effect in the repeat runs; an effect the other way counts as inactive or inconclusive)
How it was run: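 Intracellular calcium mobilization in KISS1R-HEK293 cells was recorded by fluorescence (Ex/Em 480/540) for 3 min following compound addition to cells pre-loaded 1 h with calcium dye.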

[20] = p53 small molecule agonists, cell-based qHTS assay with human liver microsomes (AID 1963577);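 note: p53 response element beta-lactamase reporter cells with liver microsomes plus NADPH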
How it was run: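 16 h, 37 C exposure of p53RE-bla cells to compounds with human liver microsomes and NADPH (0.5 mg/mL final each); detection via LiveBLAzer mixture, 2 h dark at room temperature.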

Measured: Potency

Sequence of D(2) dopamine receptor (Homo sapiens) (P14416 whole entry, looked up): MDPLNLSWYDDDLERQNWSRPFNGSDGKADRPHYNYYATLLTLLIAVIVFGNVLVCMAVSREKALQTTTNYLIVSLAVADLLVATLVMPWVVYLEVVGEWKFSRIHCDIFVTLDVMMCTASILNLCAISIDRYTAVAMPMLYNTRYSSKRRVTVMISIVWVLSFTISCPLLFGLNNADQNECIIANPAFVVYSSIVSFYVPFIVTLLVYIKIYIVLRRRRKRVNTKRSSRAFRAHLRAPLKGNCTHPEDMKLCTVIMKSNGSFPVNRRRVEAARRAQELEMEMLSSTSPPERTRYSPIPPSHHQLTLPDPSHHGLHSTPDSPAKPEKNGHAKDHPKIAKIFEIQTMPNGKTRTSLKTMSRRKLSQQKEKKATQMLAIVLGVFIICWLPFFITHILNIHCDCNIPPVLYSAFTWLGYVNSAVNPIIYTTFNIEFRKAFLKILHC
Sequence of Beta-2 adrenergic receptor (Homo sapiens) (P07550 whole entry, looked up): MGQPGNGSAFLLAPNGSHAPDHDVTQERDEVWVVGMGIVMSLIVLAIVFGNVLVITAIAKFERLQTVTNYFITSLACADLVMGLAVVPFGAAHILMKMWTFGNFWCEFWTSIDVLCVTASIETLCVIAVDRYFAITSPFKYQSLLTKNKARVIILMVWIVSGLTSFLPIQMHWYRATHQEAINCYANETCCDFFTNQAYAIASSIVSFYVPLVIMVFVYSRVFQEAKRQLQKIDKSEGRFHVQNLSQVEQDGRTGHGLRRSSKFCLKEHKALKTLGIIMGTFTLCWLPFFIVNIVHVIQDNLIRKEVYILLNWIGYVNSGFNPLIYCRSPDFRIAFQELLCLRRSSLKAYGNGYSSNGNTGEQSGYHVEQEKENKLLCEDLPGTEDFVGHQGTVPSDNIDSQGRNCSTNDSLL
Sequence of Muscarinic acetylcholine receptor M1 (Homo sapiens) (P11229 whole entry, looked up): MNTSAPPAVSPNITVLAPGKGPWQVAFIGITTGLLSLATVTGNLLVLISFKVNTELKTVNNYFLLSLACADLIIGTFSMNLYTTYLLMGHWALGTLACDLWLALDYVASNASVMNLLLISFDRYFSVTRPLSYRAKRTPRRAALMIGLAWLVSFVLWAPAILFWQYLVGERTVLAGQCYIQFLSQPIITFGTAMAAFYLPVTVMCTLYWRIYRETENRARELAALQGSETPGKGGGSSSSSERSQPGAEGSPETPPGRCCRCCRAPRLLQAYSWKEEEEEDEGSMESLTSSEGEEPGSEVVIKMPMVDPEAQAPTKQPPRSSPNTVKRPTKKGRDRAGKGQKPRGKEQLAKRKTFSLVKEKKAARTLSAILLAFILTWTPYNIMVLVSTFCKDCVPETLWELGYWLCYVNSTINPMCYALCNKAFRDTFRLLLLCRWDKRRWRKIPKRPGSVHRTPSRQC
Sequence of 5-hydroxytryptamine receptor 2A (Homo sapiens) (P28223 whole entry, looked up): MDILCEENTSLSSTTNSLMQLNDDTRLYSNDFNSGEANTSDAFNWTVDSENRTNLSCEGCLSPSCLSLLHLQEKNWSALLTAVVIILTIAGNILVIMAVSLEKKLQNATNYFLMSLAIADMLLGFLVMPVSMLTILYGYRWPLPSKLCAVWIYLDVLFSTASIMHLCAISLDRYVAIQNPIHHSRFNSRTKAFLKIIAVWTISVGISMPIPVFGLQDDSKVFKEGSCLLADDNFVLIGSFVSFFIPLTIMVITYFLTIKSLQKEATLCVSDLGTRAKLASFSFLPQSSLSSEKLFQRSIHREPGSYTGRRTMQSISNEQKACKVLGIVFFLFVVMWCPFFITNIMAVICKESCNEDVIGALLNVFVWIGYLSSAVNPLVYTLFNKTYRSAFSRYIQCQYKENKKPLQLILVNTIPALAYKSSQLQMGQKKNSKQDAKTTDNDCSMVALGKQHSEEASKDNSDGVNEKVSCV
Sequence of Gonadotropin-releasing hormone receptor (Homo sapiens) (P30968 whole entry, looked up): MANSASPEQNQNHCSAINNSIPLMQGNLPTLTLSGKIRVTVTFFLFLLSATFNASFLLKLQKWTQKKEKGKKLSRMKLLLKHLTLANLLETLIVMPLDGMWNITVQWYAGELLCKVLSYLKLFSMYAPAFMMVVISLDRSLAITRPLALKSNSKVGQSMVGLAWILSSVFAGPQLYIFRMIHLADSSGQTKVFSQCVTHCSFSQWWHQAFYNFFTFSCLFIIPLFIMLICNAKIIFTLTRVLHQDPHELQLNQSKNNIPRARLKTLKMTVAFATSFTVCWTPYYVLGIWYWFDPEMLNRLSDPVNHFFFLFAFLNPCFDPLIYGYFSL
Sequence of KiSS-1 receptor (Homo sapiens) (Q969F8 whole entry, looked up): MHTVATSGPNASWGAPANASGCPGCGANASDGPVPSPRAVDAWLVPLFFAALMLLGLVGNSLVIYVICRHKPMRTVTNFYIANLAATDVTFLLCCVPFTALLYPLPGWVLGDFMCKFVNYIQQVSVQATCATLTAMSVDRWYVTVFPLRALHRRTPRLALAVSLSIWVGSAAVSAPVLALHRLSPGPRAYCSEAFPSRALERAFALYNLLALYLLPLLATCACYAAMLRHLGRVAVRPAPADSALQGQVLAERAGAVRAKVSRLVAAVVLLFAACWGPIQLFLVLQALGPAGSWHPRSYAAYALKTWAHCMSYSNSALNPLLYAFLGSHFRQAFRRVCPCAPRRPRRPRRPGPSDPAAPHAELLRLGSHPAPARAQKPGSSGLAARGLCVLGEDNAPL

CCCCCCOC(=O)CC(CC(=O)OCCCCCC)(OC(=O)CCC)C(=O)OCCCCCC
not listed: [17] | [18] | [19] | [20]
inactive: all other assays above

CN(C(=O)CN(CCO)CC(=O)N(C)C(C)(C)Cc1ccccc1)C(C)(C)Cc1ccccc1
not listed: [12] | [15] | [18] | [19] | [20]
inactive: all other assays above

COc1cc2nc(N(C)CCCNC(=O)C3CCCO3)nc(N)c2cc1OC (stereo not given)
not listed: [8] | [18] | [19] | [20]
inactive: all other assays above

C[C@H]1COc2c(C3(N)CC3)c(F)cc3c(=O)c(C(=O)O)cn1c23
not listed: [5] | [12] | [18] | [19] | [20]
inactive: all other assays above

OC[C@H]1O[C@@H]2O[C@H]3[C@H](O)[C@@H](O)[C@@H](O[C@H]4[C@H](O)[C@@H](O)[C@@H](O[C@H]5[C@H](O)[C@@H](O)[C@@H](O[C@H]6[C@H](O)[C@@H](O)[C@@H](O[C@H]7[C@H](O)[C@@H](O)[C@@H](O[C@H]8[C@H](O)[C@@H](O)[C@@H](O[C@H]9[C@H](O)[C@@H](O)[C@@H](O[C@H]1[C@H](O)[C@H]2O)O[C@@H]9CO)O[C@@H]8CO)O[C@@H]7CO)O[C@@H]6CO)O[C@@H]5CO)O[C@@H]4CO)O[C@@H]3CO
not listed: [6] | [18] | [19] | [20]
inactive: all other assays above

CCCCCCCCNC
not listed: [15] | [18] | [19] | [20]
inactive: all other assays above

NC(Cc1c[nH]c2ccccc12)C(=O)O (stereo not given)
not listed: [8] | [15] | [18] | [19] | [20]
inactive: all other assays above

COC(=O)CC(=O)C(C)(C)C
not listed: [8] | [9] | [18] | [19] | [20]
inactive: all other assays above

Cc1nc2sccn2c(=O)c1CCN1CCC(=C(c2ccc(F)cc2)c2ccc(F)cc2)CC1
active: [1] 26.6 µM | [10] 2.59 µM | [16] 26.6 µM
inactive: [2] | [3] | [4] | [18] | [6] | [7] | [9] | [11] | [17]

CCOc1ccc2nc(S(N)(=O)=O)sc2c1
active: [2] 6.68 µM
not listed: [5] | [8] | [16] | [18] | [19] | [20]
inactive: all other assays above

CCCC(=O)OCCc1ccccc1
not listed: [3] | [7] | [9] | [11] | [14] | [15]
inactive: all other assays above

CCCOC(OCCC)OCCC
not listed: [4] | [9] | [17] | [18] | [19] | [20]
inactive: all other assays above

C[C@@H](CN(C)C)CN1c2ccccc2Sc2ccccc21
active: [8] 0.0041 µM | [14] 29.8 µM | [16] 1.68 µM
not listed: [3] | [10] | [15] | [17]
inactive: all other assays above

CC1(COc2ccc(CC3SC(=O)NC3=O)cc2)CCCCC1 (stereo not given)
active: [2] 29.8 µM | [17] 12.8 µM
inactive: [1] | [19] | [4] | [20] | [18] | [6] | [7] | [14] | [15] | [16]

CC(C)C[C@H](NC(=O)CNC(=O)[C@H](Cc1ccc(O)cc1)NC(=O)[C@H](CO)NC(=O)[C@H](Cc1c[nH]c2ccccc12)NC(=O)[C@H](Cc1cnc[nH]1)NC(=O)[C@@H]1CCC(=O)N1)C(=O)N[C@@H](CCCN=C(N)N)C(=O)N1CCC[C@H]1C(=O)NCC(N)=O (stereo in doubt)
not listed: [3] | [5] | [8] | [9] | [10] | [11]
inactive: all other assays above
